In ChEMBL document CHEMBL1157539, “Thousands of chemical starting points for antimalarial lead identification” (Nature, 2010):

Legend:
Assay type in all cases: functional
[1] = tested on: Plasmodium falciparum; assay: GSK_TCMDC: Inhibition of Plasmodium falciparum 3D7 in whole red blood cells, using parasite LDH activity as an index of growth. Test compounds present at 2uM
[2] = tested on: Plasmodium falciparum; assay: GSK_TCMDC: Inhibition of Plasmodium falciparum Dd2 in whole red blood cells, using parasite LDH activity as an index of growth. Test compounds present at 2uM
[3] = tested on: HepG2; assay: GSK_TCMDC: Percent inhibition of human HepG2 cell line. Test compounds present at 10uM.

| SMILES | Inhibition [1] [%] | Inhibition [2] [%] | Inhibition [3] [%] |
| --- | --- | --- | --- |
| CCCCc1ccc2ncc(C(=O)OCC)c(O)c2c1 | 95 | 96 | 3 |
| COc1cc(CC2c3cc(O)c(Cl)cc3CCN2C)c(OC)cc1C.Cl (stereo not drawn) | 99 | 88 | 10 |
| COc1ccc(N2CCN(CCCN3CCN(C(=O)c4ccc(/C=C/c5ccc(Cl)c(Cl)c5)cc4)CC3)CC2)c(OC)c1.O=C(O)/C=C/C(=O)O | 93 | 52 | 47 |
| Cc1cc(N/N=C/c2ccccc2[N+](=O)[O-])c2ccc(F)cc2n1 | 100 | 100 | 32 |
| Cc1ccc(-c2cc(C(=O)Nc3ccc(S(=O)(=O)N4CCOCC4)cc3)[nH]n2)c(O)c1C | 91 | 45 | 18 |
| CCOc1ccc2ccccc2c1CNCCCCCCNCc1c(OCC)ccc2ccccc12.CS(=O)(=O)O | 100 | 89 | 100 |
| Cc1cccc2nc(-c3cccc(-c4cccc(CNCCc5ccncc5)c4)c3)[nH]c12.O=C(O)C(F)(F)F | 100 | 99 | 20 |
| CC(C)N1CCN(c2ccc(OCCCCN3CCN(c4cccc(Cl)c4Cl)CC3)c(C(F)(F)F)c2)CC1.Cl | 100 | 28 | 64 |
| CNCc1cccc(-c2ccc3ccnc(N)c3c2)c1 | 100 | 98 | 20 |
| CN(C)c1cc(NC(=O)Nc2ccccc2)c2ccccc2n1 | 100 | 98 | 11 |
| O=C(O)C(F)(F)F.c1ccc(CNCc2cccc(-c3cccc(-c4nc5ccccc5[nH]4)c3)c2)cc1 | 100 | 38 | 12 |
| CCC(C)(C)c1ccc2nc(N)nc(N)c2c1C | 91 | 82 | 62 |
| Cl.c1ccc2c(NCCCCCCNc3ccnc4ccccc34)ccnc2c1 | 100 | 12 | 43 |
| COc1ccc(NC(=O)[C@H](CC(C)C)Nc2cc(C)nc(NCc3ccccc3C)n2)cc1.O=C(O)C(F)(F)F | 100 | 78 | 12 |
| Cl.N#Cc1cccc(-c2ccc(C(=O)Nc3ccc4c(c3)CCN(C3CCC3)CC4)cn2)c1 | 96 | 5 | 26 |
| COc1ccc(-c2cccc(NC(=O)c3cccc(Cl)c3)c2)cc1CN1CCC(O)CC1.O=C(O)C(F)(F)F | 98 | 16 | 38 |
| CCOc1cc(Cc2cnc(N)nc2N)cc(OCC)c1-n1cccc1 [EPIROPRIM] | 98 | 0 | 0 |
| N#Cc1cncc(-c2nc3c(N4CCC(Cc5ccccc5)CC4)cccc3n2CCNCc2ccccc2)c1.O=C(O)C(F)(F)F | 99 | 99 | 2 |
| CC(C)c1sc(-c2ccc(C(C)(C)C)cc2)nc1C(=O)NCCCN1CCCC1=O | 96 | 92 | 0 |
| O=C(NCC1CN(Cc2ccc(N3CCCC3)o2)CCCO1)c1ccc2c(c1)OCO2.O=CO (stereo not drawn) | 83 | 70 | 0 |
| CCOC(=O)c1c(SCc2cccc(F)c2F)[nH]c2ccccc2c1=O | 98 | 95 | 1 |

| SMILES | Inhibition [1] [%] | Inhibition [2] [%] | Inhibition [3] [%] |
| --- | --- | --- | --- |
| O=C(/C=C/c1ccc(C(F)(F)F)cc1)NCCCCCN1CCCN(C(=O)Nc2cccc(Cl)c2)CC1 | 92 | 3 | 16 |
| OC(CNc1ccnc(Nc2ccc(Cl)cc2)n1)c1ccccc1C(F)(F)F (stereo not drawn) | 98 | 28 | 22 |
| COc1ccc2c(Nc3ccc(N4CCN(C)CC4)cc3)cc(C)nc2c1 | 100 | 9 | 23 |
| Cn1ccc(C(=O)Nc2ccc3c(c2)CN(Cc2ccc(N4CCCC4)o2)CCC3)n1.O=CO | 80 | 72 | 19 |
| CC1(C)N=C(N)N=C(NOCc2ccc(Cl)c(Cl)c2)N1 | 96 | 27 | 5 |
| Cc1cccc(CNc2nc(C)cc(N[C@@H](Cc3ccccc3)C(=O)NC3CCCC3)n2)c1.O=C(O)C(F)(F)F | 100 | 97 | 51 |
| CN1CCC(N(C)C(=O)C=Cc2cn(-c3ccccc3)nc2-c2cc3ccccc3o2)CC1.Cl | 92 | 5 | 38 |
| CCC(C)c1ccc(-n2c(Nc3ccccc3)nc3cc(S(N)(=O)=O)ccc32)cc1 (stereo not drawn) | 88 | 28 | 0 |
| O=[N+]([O-])c1ccc(C(O)P(=O)(c2ccccc2)c2ccccc2)cc1 (stereo not drawn) | 98 | 1 | 1 |
| Cc1ccc(CN2CCCN(Cc3cccc(C(=O)Nc4ccc(C(C)(C)C)cc4)c3)CC2)s1.O=C(O)C(F)(F)F | 85 | 4 | 31 |
| CC(=O)Nc1nc(C(=O)Nc2cccc(-c3cccc(-c4nc5cccc(C)c5[nH]4)c3)c2)cs1 | 100 | 94 | 28 |
| NC(=O)c1ccsc1NC(=O)CNC(c1ccccc1)c1ccc(Cl)cc1 (stereo not drawn) | 83 | 89 | 25 |
| CN(C)c1ccc(-c2ccc(C(=O)NC3CCN(Cc4ccc(C(C)(C)C)cc4)CC3)s2)cc1.O=C(O)C(F)(F)F | 95 | 59 | 35 |
| O=C(NC1CCCCC1)N(Cc1ccc(-c2cccc(CNC3CCCC3)c2)cc1)C1CCN(Cc2ccccc2)CC1.O=C(O)C(F)(F)F | 95 | 59 | 52 |
| CC(=O)c1ccc2cc(C(=O)NC3CCC(CCN4CCc5ccc(-c6noc(C)n6)cc5CC4)CC3)[nH]c2c1.Cl (stereo not drawn) | 81 | 45 | 28 |
| CC(=O)Oc1cc(C)ccc1C1CCN(CCCCNC(=O)c2ccc(NC(=O)c3ccc(Cl)cc3)cc2)CC1 | 100 | 57 | 12 |
| COc1ccc(CCN(C)CCOc2ccc(NC(=O)c3ccc([N+](=O)[O-])c4c(=O)c5ccccc5[nH]c34)cc2)cc1OC | 91 | 25 | 38 |
| O=c1cc(NCC2(CNCc3cn(Cc4ccccc4)c4ccccc34)CCCCC2)[nH]c2ccccc12 | 100 | 56 | 27 |
| CCCC(=O)NC(c1cccs1)c1cc(Cl)c2cccnc2c1O (stereo not drawn) | 87 | 61 | 51 |
| Cc1ccc(NC(=O)c2ccnc(N3CCN(c4ccncc4)CC3)c2)cc1F.O=C(O)C(F)(F)F | 94 | 12 | 43 |
| CN1CCN(c2ccnc3ccc(NC(=O)Cc4cccc(Cl)c4Cl)cc23)CC1 | 100 | 64 | 8 |

| SMILES | Inhibition [1] [%] | Inhibition [2] [%] | Inhibition [3] [%] |
| --- | --- | --- | --- |
| CCN(CC)/C(=N/C(=N)NCc1cccc(Cl)c1)NCCCCCCN/C(=N\C(=N)NCc1cccc(Cl)c1)N(CC)CC | 99 | 99 | 17 |
| Br.CCOC(=O)c1cc(Cl)cc(Cl)c1OCCCON1C(=N)N=C(N)NC1(C)C | 93 | 97 | 70 |
| CCOc1ccc(Br)cc1/C=C/C(=O)Nc1ccc2c(c1)CCCN(C)C2.O=C(O)C(F)(F)F | 90 | 17 | 40 |
| CN(C)C(S)=NN=Cc1cccc(O)c1O | 91 | 55 | 11 |
| CC[C@H](C)CNCc1ccc(OCc2cccc(COc3ccc(CNC[C@@H](C)CC)cc3I)c2)c(I)c1.Cl | 99 | 60 | 99 |
| Cc1ccc(-c2ccc3c(c2)C=C(C(=O)NCC2CCN(CC4CCN(C(=O)/C=C/c5ccc(Cl)c(Cl)c5)CC4)CC2)CCC3)cc1 | 99 | 70 | 96 |
| COc1ccc2nc(Nc3nc4cnccc4[nH]3)sc2c1 | 88 | 26 | 8 |
| O=[N+]([O-])c1cc(/C=N/Nc2nc3nonc3nc2Nc2ccc(F)cc2)c(Cl)cc1Cl | 98 | 13 | 5 |
| COCCNCC(O)Cn1c2ccc(Cl)cc2c2cc(Cl)ccc21 (stereo not drawn) | 95 | 74 | 15 |
| Cc1cccc2nc(-c3ccc(-c4cccc(NC(=O)C(C)CN5CCN(C)CC5)c4)s3)[nH]c12 (stereo not drawn) | 97 | 75 | 11 |
| CC(C)N(Cc1ccc(-c2ccc(C(F)(F)F)cc2)cc1)C(=O)Cn1c(CCc2cccc(F)c2F)cc(=O)c2ccc(CCCN3CCCCC3)cc21.O=C(O)C(O)C(O)C(=O)O | 100 | 82 | 99 |
| N#CCSc1nnc(-c2ccccc2)c2ccccc12 | 84 | 73 | 5 |
| COC(=O)c1c(C#N)c(OC)cc(O)c1CSC[C@H](Nc1nc(-c2ccc([N+](=O)[O-])cc2)cs1)C(=O)NCCN1CCCCC1 | 85 | 88 | 5 |
| CC(C)n1ncc2c(C(=O)N3CCCC4CCCCC43)cc(C3CC3)nc21 (stereo not drawn) | 99 | 92 | 7 |
| O=C(/C=C/c1ccc(Cl)c(Cl)c1)NCCCCCCN1CCN(C(=O)Nc2ccc(OC(F)F)cc2)CC1 | 91 | 15 | 44 |
| CC1CCCC(C)N1C[C@@H](O)CNS(=O)(=O)c1cccc(C(F)(F)F)c1.Cl (stereo partly drawn) | 99 | 2 | 4 |
| Cc1cccc2nc(-c3cccc(-c4ccc(CNCCc5ccncc5)cc4)c3)[nH]c12.O=C(O)C(F)(F)F | 100 | 100 | 40 |
| CC(C)NCc1ccc(-c2cccc(NC(=O)c3cccc(Cl)c3)c2)cc1.O=C(O)C(F)(F)F | 100 | 87 | 24 |
| O=C(NC1CC1)c1ccc(N2CCC(Oc3ccc(F)cc3)CC2)nc1 | 89 | 79 | 0 |
